In PubChem BioAssay (Tox21):
Inconclusive results are not listed. Entries that show only a call come without a potency. A number with no mark means an inactive call. Activity calls are given as the source filed them. Unless noted, calls come from the whole dose curve; as a rule, active = well fitted curve in the direction sought with a large enough effect in the repeat runs; inconclusive = weak or mixed curves; inactive = no such curve, though single readings can be large; an effect the other way counts as inactive or inconclusive.

Assays:
[1] = qHTS assay to identify small molecule antagonists of the thyroid receptor (TR) signaling pathway - cell viability counter screen (AID 743064); note: nearly all actives have a fitted effect of over 50% in size; note: potency is the fitted concentration of half-maximal effect
Method in brief: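 In-well cytotoxicity read by CellTiter-Fluor (30 min, 37 C) following 23.5 h exposure of GH3 cells bearing a TRE-luciferase sensor. Compounds were added alongside 1 nM (final) T3 to drive TR transactivation.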

[2] = qHTS assay to identify small molecule antagonists of the thyroid receptor (TR) signaling pathway (AID 743065); note: nearly all actives have a fitted effect of over 55% in size; note: potency is the fitted concentration of half-maximal effect; for activity, negative = inhibition: series mostly up to about 70 µM
Method in brief: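 Antagonism measured as loss of luciferase signal in GH3 cells stably carrying a TRE-luciferase reporter, co-treated with compound and T3 (1 nM final) for 23.5 h at 37 C. Viability was read in the same well by CellTiter-Fluor.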

[3] = system: thyroid hormone receptor (rat, GH3 cells); assay: qHTS assay to identify small molecule agonists of the thyroid receptor (TR) signaling pathway (AID 743066; calls by dose curve)
[4] = qHTS assay to identify small molecule antagonists of the estrogen receptor alpha (ER-alpha) signaling pathway - cell viability counter screen (AID 743074; calls by dose curve;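 note: HEK293 cells carrying ER-alpha-UAS-bla reporter stimulated with 17beta-estradiol; nearly all actives have a fitted effect of over 45% in size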)
[5] = target: Estrogen receptor (Homo sapiens) (UniProt P03372); assay: qHTS assay to identify small molecule agonists of the estrogen receptor alpha (ER-alpha) signaling pathway (AID 743075; calls by dose curve;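 note: HEK293 GripTite cells with ER-alpha and UAS-driven beta-lactamase reporter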)
[6] = target: Estrogen receptor (Homo sapiens) (UniProt P03372); assay: qHTS assay to identify small molecule agonists of the estrogen receptor alpha (ER-alpha) signaling pathway using the BG1 cell line (AID 743079); note: nearly all actives have a fitted effect of over 20% in size
[7] = qHTS assay to identify small molecule antagonists of the estrogen receptor alpha (ER-alpha) signaling pathway using the BG1 cell line - cell viability counter screen (AID 743081);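 note: compound given together with 17beta-estradiol as the ER stimulus; series mostly up to about 70 µM; nearly all actives have a fitted effect of over 45% in size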
Aromatase (Homo sapiens) = Aromatase (Homo sapiens) (UniProt P11511); assay: qHTS assay to identify aromatase inhibitors (AID 743083); note: series mostly up to about 70 µM; nearly all actives have a fitted effect of over 55% in size
[8] = qHTS assay to identify aromatase inhibitors - cell viability counter screen (AID 743084);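 note: cells stimulated with testosterone during compound exposure; nearly all actives have a fitted effect of over 55% in size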
[9] = qHTS assay to identify small molecule that activate the aryl hydrocarbon receptor (AhR) signaling pathway - cell viability counter screen (AID 743086);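 note: HepG2 liver cells carrying the AhR DRE luciferase reporter; series mostly up to about 70 µM; nearly all actives have a fitted effect of over 45% in size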
Method in brief: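 Cytotoxicity counter screen: CellTiter-Fluor signal (30 min, 37 C) in 4000 HepG2 cells/well carrying the DRE-luciferase reporter, following 24 h compound exposure at 37 C.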

[10] = target: Peroxisome proliferator-activated receptor gamma (Homo sapiens) (UniProt P37231); assay: qHTS assay to identify small molecule agonists of the peroxisome proliferator-activated receptor gamma (PPARg) signaling pathway (AID 743094; active = well fitted activation curve with a large enough effect in the signal ratio in the repeat runs, not every such curve was filed as active; the % refers to the signal ratio)
Method in brief: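 Cells from the PPARg UAS-bla HEK293H line are plated and incubated 5 h at 37C. Compounds in DMSO are pinned in and left 17 h at 37C. LiveBLAzer B/G substrate is then added for 1 h at room temperature before fluorescence is measured.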

[11] = qHTS assay to identify small molecule antagonists of the peroxisome proliferator-activated receptor gamma (PPARg) signaling pathway - cell viability counter screen (AID 743194); note: nearly all actives have a fitted effect of over 55% in size
Method in brief: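 Viability was measured as CellTiter-Glo luminescence in GeneBLAzer PPARg UAS-bla HEK293H cells. These cells had been exposed 17 h at 37 C to compounds together with rosiglitazone at 50 nM final, with the beta-lactamase readout taken in the same wells.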

[12] = qHTS assay for small molecule activators of the heat shock response signaling pathway - cell viability counter screen (AID 743209); note: nearly all actives have a fitted effect of over 50% in size
Method in brief: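 Cytotoxicity counter screen run in parallel with the HSE beta-lactamase reporter, using the same wells. HeLa HSE-bla cells received compound for 5 h at 37 C; ATP-based CellTiter-Glo luminescence was measured after 30 min at room temperature.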

[13] = qHTS assay for small molecule activators of the heat shock response signaling pathway (AID 743210; active = well fitted activation curve with a large enough effect in the signal ratio in the repeat runs, with a control signal flat, not every such curve was filed as active; the % refers to the signal ratio; note: series mostly up to about 63 µM)
Method in brief: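 Compound exposure lasted 5 h at 37 C in HeLa cells carrying a heat-shock-element-driven beta-lactamase reporter. Read-out: fluorescence intensity after 2.5 h room-temperature loading with LiveBLAzer B/G FRET substrate.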

[14] = qHTS assay to identify small molecule antagonists of the estrogen receptor alpha (ER-alpha) signaling pathway using the BG1 cell line (AID 743080; calls by dose curve;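 note: BG1 cells stimulated with 17beta-estradiol alongside compound; series mostly up to about 70 µM; nearly all actives have a fitted effect of over 25% in size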)
Method in brief: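 Seeding, 24 h rest, compound transfer from DMSO, 17beta-estradiol addition, 21.5 h incubation, CellTiter-Fluor (30 min, 37 C), then ONE-Glo (30 min, room temperature): this sequence was run on BG1-Luc-4E2 reporter cells.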

[15] = target: Aryl hydrocarbon receptor (Homo sapiens) (UniProt P35869); assay: qHTS assay to identify small molecule that activate the aryl hydrocarbon receptor (AhR) signaling pathway (AID 743085);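 note: HG2L7.5c1 human HepG2 liver cells with stably integrated DRE-driven firefly reporter; series mostly up to about 70 µM; nearly all actives have a fitted effect of over 15% in size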
Method in brief: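 Luminescence (ONE-Glo) from a dioxin-responsive-element luciferase reporter in HG2L7.5c1 HepG2 cells after 24 hr compound exposure at 37C; viability measured by CellTiter-Fluor fluorescence beforehand.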

[16] = qHTS assay for small molecule agonists of the antioxidant response element (ARE) signaling pathway (AID 743202; active = well fitted activation curve with a large enough effect in the signal ratio in the repeat runs, not every such curve was filed as active; the % refers to the signal ratio)
Method in brief: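 After 16 hours of compound treatment at 37 C, HepG2 cells with a stably integrated ARE-driven beta-lactamase reporter were loaded 2 hours at room temperature with LiveBLAzer B/G FRET substrate and fluorescence intensity measured.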

[17] = qHTS assay for small molecule agonists of the antioxidant response element (ARE) signaling pathway - cell viability counter screen (AID 743203; calls by dose curve; note: nearly all actives have a fitted effect of over 55% in size)
Method in brief: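 Cytotoxicity was tested in parallel with the ARE reporter screen. ARE-bla HepG2 cells were exposed to compounds for 16 hrs, and viability was taken from CellTiter-Glo luminescence.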

[18] = target: Peroxisome proliferator-activated receptor gamma (Homo sapiens) (UniProt P37231); assay: qHTS assay to identify small molecule antagonists of the peroxisome proliferator-activated receptor gamma (PPARg) signaling pathway (AID 743191; calls by dose curve; note: series mostly up to about 63 µM; nearly all actives have a fitted effect of over 30% in size)
Method in brief: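 Beta-lactamase reporter under UAS control in HEK293H PPARg-bla cells; compound treatment 17 h at 37C. Read-out: fluorescence intensity after 1 h room-temperature incubation with LiveBLAzer B/G FRET substrate.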

Peroxisome proliferator-activated receptor gamma (Homo sapiens), sequence (P37231 whole entry, looked up): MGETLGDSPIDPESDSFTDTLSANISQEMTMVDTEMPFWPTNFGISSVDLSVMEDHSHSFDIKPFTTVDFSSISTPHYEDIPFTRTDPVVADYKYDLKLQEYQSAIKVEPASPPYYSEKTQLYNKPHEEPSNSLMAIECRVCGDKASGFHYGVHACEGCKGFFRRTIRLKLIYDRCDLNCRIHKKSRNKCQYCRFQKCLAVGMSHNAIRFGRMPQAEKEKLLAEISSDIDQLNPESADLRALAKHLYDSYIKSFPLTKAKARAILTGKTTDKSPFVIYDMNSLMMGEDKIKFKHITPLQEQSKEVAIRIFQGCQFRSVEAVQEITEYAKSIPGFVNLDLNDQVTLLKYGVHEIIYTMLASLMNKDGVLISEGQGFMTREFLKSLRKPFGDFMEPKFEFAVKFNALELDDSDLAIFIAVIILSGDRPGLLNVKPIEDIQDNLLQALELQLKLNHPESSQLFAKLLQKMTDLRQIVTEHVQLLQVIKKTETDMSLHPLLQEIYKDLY
Aryl hydrocarbon receptor (Homo sapiens), sequence (P35869 whole entry, looked up): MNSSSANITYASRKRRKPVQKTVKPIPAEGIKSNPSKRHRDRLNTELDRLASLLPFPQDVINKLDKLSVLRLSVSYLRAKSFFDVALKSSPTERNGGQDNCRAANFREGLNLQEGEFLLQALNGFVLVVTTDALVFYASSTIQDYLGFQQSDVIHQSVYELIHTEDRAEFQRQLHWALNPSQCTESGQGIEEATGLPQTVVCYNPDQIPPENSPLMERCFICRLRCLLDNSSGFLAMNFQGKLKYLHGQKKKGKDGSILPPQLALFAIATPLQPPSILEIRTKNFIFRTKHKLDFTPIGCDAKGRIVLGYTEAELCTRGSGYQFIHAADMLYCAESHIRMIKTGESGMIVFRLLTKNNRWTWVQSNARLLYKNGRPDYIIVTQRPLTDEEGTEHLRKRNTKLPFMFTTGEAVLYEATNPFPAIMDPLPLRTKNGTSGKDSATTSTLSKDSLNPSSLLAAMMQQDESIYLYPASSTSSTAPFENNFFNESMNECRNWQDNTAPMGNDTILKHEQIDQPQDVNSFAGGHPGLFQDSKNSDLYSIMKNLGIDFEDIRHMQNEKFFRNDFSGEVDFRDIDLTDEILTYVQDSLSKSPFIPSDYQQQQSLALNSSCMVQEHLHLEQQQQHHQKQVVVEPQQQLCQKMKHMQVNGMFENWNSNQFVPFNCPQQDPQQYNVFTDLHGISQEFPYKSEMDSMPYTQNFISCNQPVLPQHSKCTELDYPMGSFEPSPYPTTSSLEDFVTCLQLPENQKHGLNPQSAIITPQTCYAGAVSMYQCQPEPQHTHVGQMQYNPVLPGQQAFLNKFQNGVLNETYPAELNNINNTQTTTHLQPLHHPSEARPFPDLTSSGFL
Aromatase (Homo sapiens), sequence (P11511 whole entry, looked up): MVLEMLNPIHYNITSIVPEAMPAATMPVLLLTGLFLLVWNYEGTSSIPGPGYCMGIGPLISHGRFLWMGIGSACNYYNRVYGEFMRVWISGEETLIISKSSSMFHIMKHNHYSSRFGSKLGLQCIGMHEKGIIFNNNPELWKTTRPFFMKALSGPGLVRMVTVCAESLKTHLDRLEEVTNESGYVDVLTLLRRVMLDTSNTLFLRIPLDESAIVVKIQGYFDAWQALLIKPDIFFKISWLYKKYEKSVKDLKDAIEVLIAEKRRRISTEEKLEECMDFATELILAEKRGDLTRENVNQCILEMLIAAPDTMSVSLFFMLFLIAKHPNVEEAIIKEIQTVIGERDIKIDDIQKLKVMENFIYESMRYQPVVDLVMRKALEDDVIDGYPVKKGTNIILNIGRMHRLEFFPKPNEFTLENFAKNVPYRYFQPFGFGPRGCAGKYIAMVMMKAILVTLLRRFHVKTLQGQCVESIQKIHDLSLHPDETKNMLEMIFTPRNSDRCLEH
Estrogen receptor (Homo sapiens), sequence (P03372 whole entry, looked up): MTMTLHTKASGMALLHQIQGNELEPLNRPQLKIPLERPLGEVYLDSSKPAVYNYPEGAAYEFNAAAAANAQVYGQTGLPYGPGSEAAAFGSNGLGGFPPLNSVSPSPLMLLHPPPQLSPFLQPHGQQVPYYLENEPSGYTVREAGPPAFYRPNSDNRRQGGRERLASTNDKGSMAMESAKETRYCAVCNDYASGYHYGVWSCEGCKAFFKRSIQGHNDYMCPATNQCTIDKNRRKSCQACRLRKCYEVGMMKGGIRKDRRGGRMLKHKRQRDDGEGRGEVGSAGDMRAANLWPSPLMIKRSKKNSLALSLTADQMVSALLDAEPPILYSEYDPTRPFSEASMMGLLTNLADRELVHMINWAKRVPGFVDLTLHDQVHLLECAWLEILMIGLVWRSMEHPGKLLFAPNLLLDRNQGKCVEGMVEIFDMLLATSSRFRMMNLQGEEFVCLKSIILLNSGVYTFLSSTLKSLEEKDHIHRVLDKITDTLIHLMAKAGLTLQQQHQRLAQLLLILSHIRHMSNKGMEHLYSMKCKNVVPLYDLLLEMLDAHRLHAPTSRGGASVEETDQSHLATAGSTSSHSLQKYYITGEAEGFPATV

In the case of `CC(C)c1ccc2cc(C(C)C)ccc2c1`, the Potency [1] is reported as “inactive”, the Potency [2] is reported as “inactive” and the outcome [3] is reported as “inactive”. The outcome [4] was “inactive”, the outcome [5] was “inactive” and the Potency [6] was “inactive”. For the same compound, the outcome [7] was “inactive”, the Potency (Aromatase (Homo sapiens)) was “inactive” and the Potency [8] was “inactive”. For the same compound, the Potency [9] was “inactive”, the outcome [10] was “inactive” and the outcome [11] was “inactive”. The outcome [12] was “inactive” and the outcome [13] was “inactive”.
In the case of `COCCOCCOCCOCCO`, the Potency [1] is reported as “inactive”, the Potency [2] is reported as “inactive” and the outcome [3] is reported as “inactive”. For the same compound, the outcome [4] was “inactive”, the outcome [5] was “inactive” and the Potency [6] was “inactive”. The Potency [14] was “inactive”, the outcome [7] was “inactive” and the Potency (Aromatase (Homo sapiens)) was “inactive”. The Potency [8] was “inactive”, the Potency [15] was “inactive” and the Potency [9] was “inactive”. For the same compound, the outcome [10] was “inactive”, the outcome [11] was “inactive” and the Potency [16] was “inactive”. The outcome [17] was “inactive”.
For `CN(CCOc1ccc(NS(C)(=O)=O)cc1)CCc1ccc(NS(C)(=O)=O)cc1`, the Potency [1] was “inactive”, the Potency [2] was “inactive” and the outcome [3] was “inactive”. For the same compound, the outcome [4] was “inactive”, the outcome [5] was “inactive” and the Potency [6] was “inactive”. For the same compound, the Potency [14] was “inactive”, the outcome [7] was “inactive” and the Potency (Aromatase (Homo sapiens)) was “inactive”. For the same compound, the Potency [15] was “inactive”, the Potency [9] was “inactive” and the outcome [10] was “inactive”. For the same compound, the outcome [11] was “inactive”, the Potency [16] was “inactive” and the outcome [17] was “inactive”. The outcome [12] was “inactive” and the outcome [13] was “inactive”.
With `CO[C@@H]1[C@@H](OC(N)=O)[C@@H](O)[C@H](Oc2ccc3c(O)c(NC(=O)c4ccc(O)c(CC=C(C)C)c4)c(=O)oc3c2C)OC1(C)C` the Potency [1] was “inactive”, the Potency [2] was “inactive” and the outcome [3] was “inactive”. The outcome [4] was “inactive”, the outcome [5] was “inactive” and the Potency [6] was “inactive”. The Potency [14] was “inactive”, the outcome [7] was “inactive” and the Potency (Aromatase (Homo sapiens)) was “inactive”. The Potency [8] was “inactive”, the Potency [15] was “inactive” and the Potency [9] was “inactive”. The outcome [11] was “inactive”, the Potency [16] was “inactive” and the outcome [17] was “inactive”. For the same compound, the outcome [12] was “inactive” and the outcome [13] was “inactive”.
In the case of `C[Si](C)=O`, the activity change, negative = cytotoxic [1] is reported as -4.47% [at 8.44 µM], the activity, negative = inhibition [2] is reported as 0.0327% [at 8.44 µM] and the activation [3] is reported as 0.231% [at 8.08 µM]. For the same compound, the activity, negative = cytotoxicity [4] was 5.35% [at 6.72 µM], the activity change, negative = cytotoxicity [7] was -7.83% [at 8.47 µM] and the activity, negative = inhibition (Aromatase (Homo sapiens)) was 11% [at 8.47 µM]. The activity change, negative = cytotoxicity [8] was -1.09% [at 8.47 µM], the activation [15] was -0.45% [at 8.47 µM] and the viability change, negative = cytotoxic [9] was -0.537% [at 8.47 µM]. It also gave an activation [10] of -3.83% [at 7.08 µM], a ratio activity, negative = inhibition [18] of 8.93% [at 5.95 µM] and an activity change, negative = cytotoxicity [11] of 17.1% [at 5.95 µM]. It also gave an activation [16] of -4.69% [at 8.36 µM], a viability change, negative = cytotoxic [17] of -8.17% [at 8.36 µM] and an activation [13] of -1.34% [at 5.95 µM].
With `O=C1c2cccc3c2[C@H](CCC3)CN1[C@@H]1CN2CCC1CC2` the Potency [1] was 23.7 µM (active), the Potency [2] was 18.8 µM (active) and the outcome [3] was “inactive”. The outcome [4] was “inactive”, the outcome [5] was “inactive” and the Potency [6] was “inactive”. For the same compound, the Potency (Aromatase (Homo sapiens)) was “inactive”, the Potency [8] was “inactive” and the Potency [15] was “inactive”. The outcome [10] was “inactive”, the outcome [11] was “inactive” and the Potency [16] was “inactive”. For the same compound, the outcome [17] was “inactive”, the outcome [12] was “inactive” and the outcome [13] was “inactive”.
For `OCCC(F)(F)C(F)(F)C(F)(F)C(F)(F)C(F)(F)C(F)(F)C(F)(F)C(F)(F)F`, the Potency [1] was “inactive”, the Potency [2] was “inactive” and the outcome [3] was “inactive”. The outcome [4] was “inactive”, the outcome [5] was “inactive” and the Potency [6] was “inactive”. For the same compound, the Potency [14] was “inactive”, the outcome [7] was “inactive” and the Potency (Aromatase (Homo sapiens)) was “inactive”. The Potency [8] was “inactive”, the Potency [15] was “inactive” and the Potency [9] was “inactive”. The outcome [11] was “inactive”, the outcome [17] was “inactive” and the outcome [12] was “inactive”. For the same compound, the outcome [13] was “inactive”.
